# Source: PubChem BioAssay (National Center for Advancing Translational Sciences (NCATS))
# In the library only some 7.4% were active in any assay of this set; here they are far more common.
# ELG1 genotoxic: qHTS screen for small molecules that induce genotoxicity in human embryonic kidney (HEK293T) cells expressing luciferase-tagged ELG1; AID 504466, 2011; HEK293T ELG1-luciferase reporter, luminescence, 16 h; 330,000 compounds, 1.3% hits; Potency, µM (top dose mostly 46 µM), hits mostly activators; further: nearly all actives have a fitted effect of over 60% in size
#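 Genotoxicity was scored as increased ELG1-luciferase reporter signal, measured by ONE-Glo luminescence (30 min, room temperature). Compound or vehicle exposure of the HEK293T reporter cells lasted 16 hr at 37°C.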
# Luc counter: Counterscreen for Luciferase (Kinase-Glo TM) Inhibition. AID 1379, 2008. 200,000 compounds, 0.28% hits. Kinase-Glo luciferase, ATP luminescence, 8 min. Potency, µM (doses to about 38.3 µM), actives largely listed as inhibitors. Luciferin 4-monooxygenase (Photuris pensylvanica), Q27757; further: nearly all actives have a fitted effect of over 60% in size
#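 Luminescence was the read-out, taken after 8-minute incubation at ambient temperature. Luciferase turned over luciferin with 10 uM ATP in imidazole pH 7.2 buffer containing KCl, MgCl2, Tween 20 and BSA.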
# Rab9 promoter act: qHTS Assay for Rab9 Promoter Activators; AID 485297, 2010; Potency, µM (top dose mostly 9.22 µM), most hits filed as activators; 320,000 compounds, 2.8% hits; Huh7 Rab9 promoter-luciferase reporter, luminescence, 24 h; further: nearly all actives have a fitted effect of over 60% in size
#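 Steps: seed 1500 Huh7 Rab9-luc cells per well, rest 2 h at 37 °C; add compound in DMSO; incubate 24 h; add luciferase reagent, 10 min ambient; read luminescence.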
# FLuc modulator: qHTS profiling assay for firefly luciferase inhibitor/activator using purifed enzyme and Km concentrations of substrates (counterscreen for miR-21 project). AID 588342, 2011. 360,000 compounds, 6.9% hits. Potency, µM (titrated, usually from 57.5 µM), most hits filed as inhibitors. purified FLuc, Km substrates, luminescence inhibition; further: nearly all actives have a fitted effect of over 55% in size
# Target sequence (P08659 whole entry, looked up): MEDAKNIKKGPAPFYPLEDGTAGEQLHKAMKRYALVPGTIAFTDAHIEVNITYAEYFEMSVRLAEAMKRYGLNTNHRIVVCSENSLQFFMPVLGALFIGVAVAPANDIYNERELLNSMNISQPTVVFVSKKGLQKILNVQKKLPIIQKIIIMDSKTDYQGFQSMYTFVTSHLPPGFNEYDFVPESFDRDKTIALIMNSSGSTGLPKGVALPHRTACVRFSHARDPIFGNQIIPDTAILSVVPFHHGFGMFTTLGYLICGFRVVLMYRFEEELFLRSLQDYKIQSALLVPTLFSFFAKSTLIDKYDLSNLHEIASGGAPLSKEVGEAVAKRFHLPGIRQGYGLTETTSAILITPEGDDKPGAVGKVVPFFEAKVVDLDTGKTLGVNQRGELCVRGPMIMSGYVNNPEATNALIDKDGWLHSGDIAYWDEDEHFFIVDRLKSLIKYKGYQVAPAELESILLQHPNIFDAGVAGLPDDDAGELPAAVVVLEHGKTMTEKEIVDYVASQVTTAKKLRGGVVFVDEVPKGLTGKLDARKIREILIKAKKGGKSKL
#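 Purified P. pyralis luciferase, 10 nM final, with Km-level 10 uM D-luciferin and 10 uM ATP in 50 mM Tris acetate pH 7.5, 10 mM Mg acetate, 0.01% Tween-20, 0.05% BSA; 6-point qHTS titration about 60 µM downward; luminescence read.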
# NPC1 promoter act: qHTS Assay for NPC1 Promoter Activators. AID 485313, 2010. Huh7 NPC1 promoter luciferase reporter, 24 h. Potency, µM (series often up to 9.22 µM), most hits filed as activators. 320,000 compounds, 2.4% hits; further: nearly all actives have a fitted effect of over 60% in size
#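 Quantitative HTS used a cell-based reporter: Huh7 cells stably bearing the NPC1 promoter upstream of luciferase were treated with compounds for 24 h, and promoter activation was read as luminescence.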
# SMN2 splice enh: qHTS Assay for Enhancers of SMN2 Splice Variant Expression. HEK293 SMN2-luciferase splicing reporter, luminescence, 30-36 h. Potency, µM (series often up to 46.1 µM), usual class: activators. 210,000 compounds, 2.8% hits; further: nearly all actives have a fitted effect of over 55% in size
#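 qHTS luciferase splicing reporter: luminescence rises when SMN2 exon 7 is included in transfected HEK293 cells. Compound exposure lasted 30-36 h at 37C, with 4.5 mM final sodium butyrate as control, followed by a ONE-Glo read.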
# A number is an active result; – = inactive; ? = inconclusive; · = no result given; ! = not active in a repeat. The call rests on the fitted dose curve; in most records, active means well fitted curve in the direction sought with a large enough effect; inconclusive means small, poorly fitted or top-dose-only effect, or another doubt; inactive means no such curve, though single readings can be large; an effect the other way counts as inactive or inconclusive.
SMILES,ELG1 genotoxic,Luc counter,Rab9 promoter act,FLuc modulator,NPC1 promoter act,SMN2 splice enh
Cc1cccc2sc(NNC(=O)c3ccc4c(c3)OCCO4)nc12,–,–,–,?,–,–
COc1ccc2nc(/C=N/NC(=O)[C@H](C)NC(=O)OC(C)(C)C)ccc2c1,?,–,–,5.4µM,–,?
CCOC(=O)c1sc(NC(=O)CSc2nccn2C)nc1C,20.6µM,·,?,?,?,·
C(=N\Nc1nc(-c2ccccc2)cs1)/c1cccs1,16µM,–,?,5.4µM,–,7.9µM
CCN(c1ccccc1)S(=O)(=O)c1nnc(NC(=O)c2ccccc2OC)s1,–,·,–,1.69µM!,–,·
CCSc1nc2ccccc2n1CC(=O)OC,–,–,–,–,–,–
CCC1=C2CC[C@H]3C(=O)N(C)C(=O)[C@H]3[C@H]2[C@@]2(Cc3ccccc3)C(=NCC3CC3)OC(=O)N2C1=O,·,–,·,·,·,–
Cc1ccc(NC(=O)Nc2ccc(F)cc2)nc1,–,–,3.98µM,10.7µM,?,25.1µM
Fc1ccc(-c2nc3ccccc3[nH]2)cc1,?,?,2.5µM,12µM,2.5µM,10µM
COc1cc(/C=c2\sc3nc(-c4ccncc4)nn3c2=O)ccc1OC(C)=O,–,–,–,2.69µM,–,–
COC(=O)C1CCCCN1C(=O)CCc1nnc(CCc2c[nH]c3ccccc23)o1 (stereo not drawn),–,–,–,–,–,·
Oc1ccc(/C=N/Nc2ncnc3nc[nH]c23)cc1,–,·,–,?,–,·
CCN(CC)CCNC(=O)C1CCN(c2nn3cc(-c4ccc(F)cc4)nc3s2)CC1,·,·,·,21.3µM,·,·
CCc1ccc(NS(=O)(=O)c2cccc3nonc23)cc1,–,–,–,–,–,–
Cc1ccc(NC(=O)c2ocnc2C)cc1Cl,?,–,3.2µM,12µM,?,14µM
C=CCn1c(=NC(=O)c2cccs2)sc2cccc(OC)c21,–,·,–,15µM,–,·
Cc1ccc(C(=O)NC(NC(=O)c2ccc(C)cc2)c2cccc([N+](=O)[O-])c2)cc1,–,·,–,–,–,·
Cc1oc(C(C)(C)C)cc1C(=O)Nc1cccc(/C=C\C(=O)O)c1,–,–,–,8.5µM,–,–
ClCc1nnc(-c2ccccc2)o1,–,–,–,–,–,–
CCOc1ccc(NC(=S)C(C#N)=C2N(C)c3ccccc3N2C)cc1,–,–,–,–,–,–
Cc1c(C)c2ccc(OCC(=O)Nc3cccnc3)cc2oc1=O,?,·,–,?,–,·
O=C(CCN1C(=O)C2CC=CCC2C1=O)Nc1nc(-c2ccc(F)c(F)c2)cs1 (stereo not drawn),–,·,–,–,–,·
CC(=C/c1ccccc1)/C=N/NC(=O)c1cnccn1,8.9µM,–,?,4.8µM,4µM,?
CN(C)c1ccc(-c2nnc(-c3cccs3)o2)cc1,?,–,0.32µM,0.76µM,0.5µM,2.2µM
C=CCNC(=O)c1ccc(-c2nc(-c3ccccc3)cs2)cc1,–,–,0.891µM,?,?,5.62µM
SMILES,ELG1 genotoxic,Luc counter,Rab9 promoter act,FLuc modulator,NPC1 promoter act,SMN2 splice enh
COc1ccc(Nc2cc(C(=O)NCc3ccccc3)c3ccccc3n2)cc1OC,·,·,·,–,·,–
CCN(C(=O)COC(=O)CNC(=O)c1sc2ccccc2c1Cl)C1CCCCC1,–,·,–,12µM,–,·
COc1cc(OC)cc(C(=O)Nc2ccc(CN3CCCCC3)cc2)c1,–,–,–,–,–,–
CCCOC(=O)c1ccc(NC(=O)/C=C/c2cccs2)cc1,–,–,–,23.9µM,–,–
COc1ccccc1C(=O)Nc1nnc(S(=O)(=O)N2CCCCC2)s1,–,·,–,–,–,·
CCOC(=O)c1ccc(N/C=C/C(=O)c2ccccc2)cc1,–,–,?,6.01µM,–,·
